Unmarked numbers belong to inactive results. Calls come from the whole dose curve; as a rule, active = well fitted activation curve with a large enough effect; inconclusive = small, poorly fitted or top-dose-only effect; inactive = flat fitted curve, though single readings scatter.
Assay: Confirmation and Secondary Assay for Modulators of Hemoglobin Beta Chain Splicing at IVS2 654 locus (AID 910);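 note: HeLa cells stably carrying EGFP split by mutant beta-globin IVS2-654 intron; % of control where 0% means no effect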
Conditions: HeLa EGFP-654 splicing reporter, GFP fluorescence, 48 h; series mostly up to 46.1 µM; activation (splicing correction): at the top concentration
Description: NIH Chemical Genomics Center [NCGC] NIH Molecular Libraries Screening Centers Network [MLSCN] MLSCN Grant: 1 X01 MH080684-01 PI Name: Dr. Ryszard Kole NCGC Assay Overview: Modulation of Alternative Splicing as Therapy Abnormal splicing is associated with a number of diseases, including cancer and genetic diseases such as cystic fibrosis, muscular dystrophy and beta-thalassemia. Alteration of disease associated splicing patterns provides a promising target for treatment. […] Mutations in the second intron of the b-globin gene at positions 654 or 705 are clinically relevant and cause mis-splicing which results in an out of frame gene product. […] EGFP-654 HeLa Cells as screen system. HeLa cell lines were stably transfected with a construct in which the EGFP (enhanced green fluorescent protein) cDNA was interrupted by the second intron of the beta-globin gene (IVS2-654). The ISV2 intron contains mutations which cause mis-splicing of EGFP and premature termination of EGFP which results in a nonfluorescent protein product. […] Expression of the transgene was driven by the CMV promoter. We concluded that a low molecular weight compound, which restored correct splicing of intron 2 would also generate functional EGFP protein, resulting in a fluorescent signal. Thus, the HeLa cells that express the EGFP-654 construct can be used for high throughput screening of a chemical library.
NCGC Assay Protocol Summary: Confirmatory Screening. Freshly thawed HeLa EGFP-654 cells were seeded in 5 ul of optimem media (Invitrogen) containing 2 % fetal calf serum (Hyclone) and 1x penicillin/streptomycin (Invitrogen) at a concentration of 500 cells per well in 1536-well plates. Cells were incubated overnight at 37C in 5% CO2. The next day, cells were treated with DMSO, 500 nM antisense ISV2 654 PNA control oligo, or library compound and allowed to grow at 37C in 5% CO2 for 2 days. The PNA oligo blocked the mutation site in the intron and allowed proper (wild type) splicing to occur, resulting in full length EGFP expression and also allowed for optimization of the assay parameters. Plates were read in the Acumen Explorer (TTP Labtech) using 488 nm laser excitation and 500-520 nm emission PMT filter in a 1 x 8 uM capture mode. Fluorescnet objects ranging in size from 5 to 250 uM were measured and the total peak GFP intensity for each well was used for data analysis. Keywords: Thalassemia, beta-thalassemia, beta-globin, EGFP, ISV2 654, ISV2 705, SSO, PNA, antisense, splicing, MLSMR, MLSCN, NIH Roadmap, qHTS, NCGC

| Compound | activation (splicing correction) |
| --- | --- |
| CC1CC[C@@]2(NC1)OC1CC3C4CC[C@@H]5CC(O)CC[C@@]5(C)C4CC[C@]3(C)C1C2C (stereo not given in full) | 0.117% |
| CCCCCCCCCCCCCC(=O)OC1C(C)[C@@]2(O)C(C=C(CO)C[C@]3(O)C(=O)C(C)=C[C@H]23)[C@@H]2C(C)(C)[C@]12OC(C)=O (stereo not given in full) | 18.1% |
| O=C(NC(=O)c1c(F)cccc1F)Nc1ccc(Cl)cc1 | -0.0019% [at 38.3 µM] |
| C[C@H]1O[C@H](O[C@H]2[C@H](O)[C@@H](O)[C@@H](O)[C@H](O)[C@@H]2O)[C@@H](N)C[C@@H]1NC(=N)C(=O)O | 5.64% [at 38.3 µM] |
| C=C1CC2C(CC[C@]3(C)C(=O)CCC23)[C@]2(C)C=CC(=O)C=C12 (stereo not given in full) | 3.79% [at 38.3 µM] |
| O=[N+]([O-])OC1CO[C@H]2C(O[N+](=O)[O-])COC12 (stereo not given in full) | 3.84% |
| CCCCN(CC)c1c([N+](=O)[O-])cc(C(F)(F)F)cc1[N+](=O)[O-] | -1.9% [at 38.3 µM] |
| CN(C)C1C(=O)C(C(N)=O)=C(O)[C@@]2(O)C(=O)C3=C(O)c4c(O)cccc4[C@](C)(O)C3C(O)C12 (stereo not given in full) | 2.28% |
| CN(CCC(N)CC(=O)NC1C=CC(n2ccc(N)nc2=O)OC1C(=O)O)C(=N)N (stereo not given) | 4.07% |
| COc1cc2ccc(=O)oc2c2ccoc12 | 2.74% [at 38.3 µM] |
| CC(CO)NC(=O)C1C=C2c3cccc4[nH]cc(c34)C[C@H]2N(C)C1 (stereo not given in full) | 10.4% |
| CC(C)N(C(=O)CCl)c1ccccc1 | -0.605% [at 38.3 µM] |
| COc1c2c(c(CC=C(C)C)c3oc(=O)c(-c4ccc(O)cc4)c(O)c13)OC(C)(C)C=C2 | 1.76% [at 38.3 µM] |
| CC(=O)Oc1c2c(c(CC=C(C)C)c3c1C(=O)C1=CC4CC5C(C)(C)OC(C/C=C(\C)C(=O)O)(C4=O)[C@]15O3)OC(C)(CCC=C(C)C)C=C2 (stereo not given in full) | -0.921% [at 38.3 µM] |
| CNNC | -2.3% [at 38.3 µM] |
| CN(C)C1C(=O)C(C(N)=O)=C(O)[C@@]2(O)C(=O)C3=C(O)c4c(O)cccc4[C@@](C)(O)C3CC12 (stereo not given in full) | 0.774% |
| CSc1nc(NC(C)C)nc(NC(C)C)n1 | 1.84% [at 38.3 µM] |
| CC1=CC(=O)c2c(O)cccc2C1=O | -6.81% |
| CCC1C(=O)OC[C@H]1Cc1cncn1C (stereo not given in full) | 10.8% |
| CC(=O)Oc1ccc(/C=C/c2cc(OC(C)=O)cc(OC(C)=O)c2)cc1 | -1.24% [at 38.3 µM] |

| Compound | activation (splicing correction) |
| --- | --- |
| CC1(C)C(C(Cl)Cl)C2(Cl)C(Cl)C(Cl)C1(Cl)C2(Cl)Cl (stereo not given) | -1.31% [at 38.3 µM] |
| CC[C@]1(O)CC(O[C@@H]2CC(N(C)C)C(O)C(C)O2)c2c(cc3c(c2O)C(=O)c2c(O)ccc(O)c2C3=O)C1C(=O)OC (stereo not given in full) | -4.24% |
| COC(=O)/C(C)=C\CC12OC(C)(C)C3CC(C=C4C(=O)c5c(OC)c6c(c(CC=C(C)C)c5OC431)OC(C)(CCC=C(C)C)C=C6)C2=O (stereo not given) | -1.05% [at 38.3 µM] |
| CCC1C2CC3C4N(C)c5ccccc5[C@]45CC(C2C5O)N3C1O (stereo not given in full) | 13% |
| C[C@@]12C=CC(=O)C=C1CCC1C2CC[C@]2(C)C(=O)CCC12 (stereo not given in full) | 1.21% [at 38.3 µM] |
| CC1(C)C(=O)[C@@H]2OC2[C@@]2(C)C1CC(O)[C@]1(C)C2CC[C@@]2(C)C(c3ccoc3)OC(=O)C3OC312 (stereo not given in full) | -1.07% [at 38.3 µM] |
| NCC(N)C(=O)c1ccccc1 (stereo not given) | 2.65% [at 38.3 µM] |
| CC(C)=CCCC1(C)C=Cc2c(O)c3c(c(CC=C(C)C)c2O1)OC12C(CC4CC1C(C)(C)OC2(C/C=C(/C)C(=O)O)C4O)C3=O (stereo not given) | -3.01% |
| CCC(C)C(=O)OC1C[C@@]2(C)C(c3ccoc3)OC(=O)CC23OC2(C)OC34C(OC(=O)C(C)C)[C@]3(O)C(OC(=O)C5(C)OC5C)[C@]5(C)CC3(O)[C@](C)(C5CC(=O)OC)C14O2 (stereo not given in full) | -3.72% |
| COc1cc2c(cc1OC)[C@@H]1C(=O)c3ccc4c(c3OC1CO2)CC(C(C)C)O4 (stereo not given in full) | -0.181% [at 38.3 µM] |
| O=C1C=C2C(=CCOC2O)O1 (stereo not given) | -7.16% |
| COc1ccc(C2Oc3c(I)c(OC)cc(OC)c3CC2O)cc1OC (stereo not given) | 2.66% [at 38.3 µM] |
| CCOP(=S)(OCC)SCn1c(=O)oc2cc(Cl)ccc21 | -1.75% [at 38.3 µM] |
| O=C1CC[C@]2(O)C3Cc4ccc(O)c5c4C2(CCN3CC2CC2)C1O5 (stereo not given in full) | 0.678% |
| COC(=O)[C@]1(C)CC[C@@]2(C)CC[C@@]3(C)C4=CCc5c(cc(O)c(O)c5C)[C@]4(C)CC[C@@]3(C)C2C1 (stereo not given in full) | -2.21% [at 38.3 µM] |
| CC1CC(Cl)CCC1C(=O)OC(C)(C)C (stereo not given) | -0.404% [at 38.3 µM] |
| OCC1OC(n2cnc3cc(Cl)c(Cl)cc32)C(O)C1O (stereo not given) | 4.25% [at 38.3 µM] |
| CN1Cc2c(ccc3c2OCO3)C2C(O)Cc3cc4c(cc3C21)OCO4 (stereo not given) | -0.131% [at 38.3 µM] |
| COc1ccc2c(c1O)-c1c(OC)c(OC)cc3c1[C@@H](C2)N(C)CC3 | 8.82% |
| CC(=O)OCC1=C(C(=O)O)N2C(=O)C(NC(=O)CCCC(N)C(=O)O)C2SC1 (stereo not given) | 3.84% |

Reference: PubChem BioAssay (NCATS)
